Screening data deposited in PubChem by National Center for Advancing Translational Sciences (NCATS).
Rows were chosen to be rich in hits. Some 19% of all compounds tested hit in one or more screens of this group.
IL-1B inflam inh: qHTS for Inhibitors of Inflammasome Signaling: IL-1-beta AlphaLISA Primary Screen. THP-1 LPS/ATP IL-1B secretion, AlphaLISA, 16 h; stronger effect = lower value. activity change, % at 57.5 µM. 360,000 compounds, 4.7% hits. AID 743279, 2014; in the data active = activity change below about -50%; inconclusive = mostly about -30% to -49%
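Secreted IL-1B measured by AlphaLISA bead assay after 16 h compound exposure of THP-1 cells; compounds (final up to 57.5 uM) added 1 h before LPS (250 ng/mL) and ATP (1.25 mM) stimulation; lower signal means less secretion.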
HT1080-NT tox: qHTS for induction of synthetic lethality in tumor cells producing 2HG: qHTS for the HT-1080-NT fibrosarcoma cell line; AID 686970, 2013; Potency, µM (highest dose often 46.1 µM), inactives show at the highest dose activity, negative = less viability, hits mostly cytotoxic; 360,000 compounds, 1.6% hits; HT-1080-NT fibrosarcoma viability, CellTiter-Glo ATP luminescence, 48 h;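 also: NT is the 2HG producing partner of a matched IDH1 knockdown line; potency is read from the fitted curve at half-maximal effect; 0% = DMSO-treated cells and -100% = media-only wells without cells; nearly all actives have a fitted effect of over 55% in size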
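Fibrosarcoma NT cells, 750 per well in 5% FBS RPMI, were exposed to compound for 48 hours. Viability: CellTiter-Glo luminescence.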
TDP1 cell CPT: qHTS for Inhibitors of human tyrosyl-DNA phosphodiesterase 1 (TDP1): qHTS in cells in presence of CPT; AID 686979, 2013; 420,000 compounds, 12% hits; Potency, µM (highest dose often 46.2 µM), inactives show at the top dose activity change, negative = growth inhibition, most hits filed as inhibitors; chicken DT40 Tdp1-/-;hTDP1 cells + 20 nM CPT, ATP luminescence, 48 h; also: potency is read from the fitted curve at half-maximal effect; nearly all actives have a fitted effect of over 55% in size
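Chicken DT40 Tdp1-/- cells stably complemented with human TDP1 were seeded at 400 cells/well in medium containing 20 nM camptothecin, exposed to pin-transferred compounds, and grown at 37 °C for at least 48 hr. Viability was read as ATP luminescence.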
TDP1 cell noCPT: qHTS for Inhibitors of human tyrosyl-DNA phosphodiesterase 1 (TDP1): qHTS in cells in absence of CPT | AID 686978, 2013 | 420,000 compounds, 15% hits | Potency, µM (doses to about 46.2 µM), for inactives: at the top dose activity change, negative = growth inhibition, most hits filed as inhibitors | DT40 Tdp1-/- hTDP1 cells, no CPT, ATP luminescence, 48 h; also: potency is read from the fitted curve at half-maximal effect; nearly all actives have a fitted effect of over 55% in size
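A cellular qHTS used chicken DT40 cells lacking endogenous Tdp1 but carrying stably transfected human TDP1. Compounds were applied without camptothecin, and cell growth kinetics were judged by ATP-dependent luminescence after ≥48 hr.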
HT1080 IDH1KD tx: qHTS for induction of synthetic lethality in tumor cells producing 2HG: qHTS for the HT-1080-IDH1KD cell line. HT-1080 IDH1 knockdown viability, ATP luminescence, 48 h. AID 686971, 2013. 360,000 compounds, 2% hits. Potency, µM (series often up to 46.1 µM), without a hit: at the highest dose activity, negative = toxicity, actives largely listed as cytotoxic;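 also: potency is read from the fitted curve at half-maximal effect; 0% = DMSO wells and -100% = cell-free medium wells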
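IDH1KD HT-1080 cells, 750/well, RPMI + 5% FBS; compound pinned after 2 h settling; 48 h, 37 °C; CellTiter-Glo luminescence; % activity normalised to DMSO and no-cell wells; curves fitted, classed by r2 and efficacy.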
The depositor's hits bear a star; [ ] = remark or other dose. Unless noted, calls follow the shape of the dose curve; as a rule, active = well fitted curve in the direction sought with a large enough effect; inconclusive = small, poorly fitted or top-dose-only effect, or another doubt; inactive = no such curve, though single readings can be large; an effect the other way counts as inactive or inconclusive. Unless noted, % is scaled to controls: 0 for no effect and ±100 for the full control effect.

CCc1ccc(CNC(=O)c2ccc(CS(=O)(=O)Cc3ccccc3C)o2)cc1 was read as TDP1 cell CPT 20.6µM* and TDP1 cell noCPT 20.6µM*.
Screening CCCCNC(=O)C(CC)Sc1nc2ccccc2c(=O)n1CCc1ccc(OC)c(OC)c1 (centres undefined) returned TDP1 cell CPT 8.2µM* and TDP1 cell noCPT 8.2µM*.
Cc1cc2nn(-c3ccc(Cl)cc3)nc2cc1N was read as IL-1B inflam inh 15.2, HT1080-NT tox 0.5%, TDP1 cell CPT 7.9%, TDP1 cell noCPT -17.3% and HT1080 IDH1KD tx 2.3%.
For CS/C(N)=N/N=C/c1cc(Br)cc(Br)c1O the results were IL-1B inflam inh 0.0, HT1080-NT tox 0.0%, TDP1 cell CPT inconclusive, TDP1 cell noCPT 16.4µM* and HT1080 IDH1KD tx -6.3%.
`Clc1cccc(CNc2nnnn2-c2ccccc2)c1` gave IL-1B inflam inh 41.0, HT1080-NT tox -5.2%, TDP1 cell CPT inconclusive, TDP1 cell noCPT 16.4µM* and HT1080 IDH1KD tx -14.1%.
Screening C[C@H](O)C#Cc1cnc2c(c1)C(=O)N([C@H](C)CO)C[C@@H](C)[C@@H](CN(C)Cc1ccc(-c3ccccc3)cc1)O2 returned IL-1B inflam inh -107.9*, HT1080-NT tox inconclusive, TDP1 cell CPT inconclusive, TDP1 cell noCPT 1.3µM* and HT1080 IDH1KD tx -15.3%.
`COc1ccc(CC2(CO)CCN(S(=O)(=O)c3sccc3C)CC2)cc1` gave IL-1B inflam inh 12.8, HT1080-NT tox 2.8%, TDP1 cell CPT 25.9µM*, TDP1 cell noCPT inconclusive and HT1080 IDH1KD tx -19.9%.
`CC(C)(C)NS(=O)(=O)c1ccc(CCC(=O)N2CCCC2)cc1` gave IL-1B inflam inh 3.6, HT1080-NT tox 8.6%, TDP1 cell CPT -18.2%, TDP1 cell noCPT -7.6% and HT1080 IDH1KD tx 1.8%.
`COc1ccccc1C(=O)Nc1nnc(SCC(=O)NC2CCCC2)s1` gave IL-1B inflam inh -28.9, HT1080-NT tox -4.6%, TDP1 cell CPT inconclusive, TDP1 cell noCPT -21.2% and HT1080 IDH1KD tx -0.9%.
For CCCCC(c1nc2ccccc2[nH]1)n1c(-c2ccccc2)nc2ccccc21 (centres undefined) the results were IL-1B inflam inh 0.0, HT1080-NT tox 14.9%, TDP1 cell CPT -14.9%, TDP1 cell noCPT -12.0% and HT1080 IDH1KD tx -1.1%.
`CC(=O)Nc1ccc(C(=O)OCC(=O)N(c2ccccc2)C2CCS(=O)(=O)C2)cc1` (centres undefined) gave IL-1B inflam inh -5.8, HT1080-NT tox 10.6%, TDP1 cell CPT -2.9%, TDP1 cell noCPT -12.6% and HT1080 IDH1KD tx 12.6%.
Cc1nc(/C(N)=N/OC(=O)c2c(-c3ccccc3Cl)noc2C)cs1 was read as IL-1B inflam inh -88.6*, HT1080-NT tox inconclusive, TDP1 cell CPT -26.3%, TDP1 cell noCPT inconclusive and HT1080 IDH1KD tx inconclusive.
`Cc1nn(CC(=O)O)c(C)c1N` gave IL-1B inflam inh -5.8, HT1080-NT tox 2.0%, TDP1 cell CPT -1.3%, TDP1 cell noCPT 0.2% and HT1080 IDH1KD tx 5.5%.
`Cc1cc(Cl)ccc1NC(=S)NCC(O)c1ccccc1` (centres undefined) gave IL-1B inflam inh -8.7, HT1080-NT tox -2.0%, TDP1 cell CPT inconclusive, TDP1 cell noCPT inconclusive and HT1080 IDH1KD tx -9.2%.
For O=C(c1cc2ccccc2oc1=O)N(c1ccc(Cl)cc1)C1C=CS(=O)(=O)C1 (centres undefined) the results were IL-1B inflam inh 0.0, HT1080-NT tox 7.7%, TDP1 cell CPT 16.4µM*, TDP1 cell noCPT inconclusive and HT1080 IDH1KD tx 9.6%.
`O=C(c1cccc(F)c1)N1CCC(N2CCOCC2)CC1` gave IL-1B inflam inh 13.8, HT1080-NT tox 21.6%, TDP1 cell CPT 5.8µM*, TDP1 cell noCPT -9.5% and HT1080 IDH1KD tx 8.4%[9.24 µM].
Cc1onc(-c2ccccc2Cl)c1C(=O)N1CCN(c2cccc(Cl)c2)CC1 was read as IL-1B inflam inh 71.0, HT1080-NT tox 2.59µM*, TDP1 cell CPT 1.64µM*, TDP1 cell noCPT 1.46µM* and HT1080 IDH1KD tx 2.06µM*.
CC(C)(C)OC(=O)N1CCC(c2c(C(=O)N3CCCCC3)cnn2-c2cccc(F)c2)CC1 was read as TDP1 cell CPT 3.5% and TDP1 cell noCPT -6.1%.
For Cc1cc(C)c2cc3c(N)c(C(=O)N4CCOCC4)sc3nc2c1 the results were IL-1B inflam inh -75.6*, HT1080-NT tox 0.4%, TDP1 cell CPT -7.6%, TDP1 cell noCPT inconclusive and HT1080 IDH1KD tx -5.9%.
COc1ccc2c(C)c(CC(=O)NCCc3ccc(Cl)cc3)c(=O)oc2c1C was read as TDP1 cell CPT -0.9% and TDP1 cell noCPT -1.0%.
CCCCNC(=O)c1ccc2c(c1)N(CC)C(=O)c1ccccc1S2(=O)=O was read as IL-1B inflam inh -18.0, HT1080-NT tox 29.5%, TDP1 cell CPT inconclusive, TDP1 cell noCPT inconclusive and HT1080 IDH1KD tx -0.4%.
Screening CC(=O)Oc1cc(C(F)(F)F)ccc1C(=O)O returned TDP1 cell CPT -2.5%[21.1 µM] and TDP1 cell noCPT -28.3%[21.1 µM].
CCOc1ccc2nc3sc(C(=O)N4CCOCC4)c(N)c3cc2c1 was read as IL-1B inflam inh inconclusive, HT1080-NT tox -10.3%, TDP1 cell CPT -19.0%, TDP1 cell noCPT inconclusive and HT1080 IDH1KD tx -1.8%.
Screening COc1ccccc1Sc1nc(-c2ccccn2)ncc1OC returned IL-1B inflam inh 140.6, HT1080-NT tox -9.5%, TDP1 cell CPT 10.3µM*, TDP1 cell noCPT 2.91µM* and HT1080 IDH1KD tx inconclusive.
For O=C(O)c1cc(S(=O)(=O)N(Cc2ccccc2)c2ccc(Cl)cc2)ccc1Cl the results were IL-1B inflam inh -27.0, HT1080-NT tox -17.8%, TDP1 cell CPT -3.8%, TDP1 cell noCPT 4.0% and HT1080 IDH1KD tx -0.6%.
`Cc1ccc(C(O)c2ncc(-c3ccc(F)cc3)[nH]2)cc1F` (centres undefined) gave IL-1B inflam inh 8.0, HT1080-NT tox -4.0%, TDP1 cell CPT inconclusive, TDP1 cell noCPT inconclusive and HT1080 IDH1KD tx -9.0%.
COc1cccc(NC(=O)CCCN2C(=O)C3CC=CCC3C2=O)c1 (centres undefined) was read as IL-1B inflam inh 1.6, HT1080-NT tox inconclusive, TDP1 cell CPT -1.8%, TDP1 cell noCPT 4.5% and HT1080 IDH1KD tx 10.3µM*.
c1ccc(C[C@H]2CNCCN2CCc2cccc3ccccc23)cc1 was read as IL-1B inflam inh -27.4, HT1080-NT tox -4.8%, TDP1 cell CPT inconclusive, TDP1 cell noCPT 10.3µM* and HT1080 IDH1KD tx -23.8%.
